Screening results from PubChem BioAssay.
This excerpt belongs to a sample that is enriched for hits.
TbPYK inhibitor: qHTS of Trypanosoma Brucei Inhibitors. pyruvate kinase (Trypanosoma brucei), Q57TT1. TbPYK enzyme, Kinase-Glo Plus ATP luminescence, 45 min. Potency, µM (doses to about 76.8 µM), hits mostly inhibitors. 0.12% of 410,000 active. AID 624173, 2012; also: nearly all actives have a fitted effect of over 50% in size
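ADP (130 uM final) triggers the TbPYK reaction after compound addition; incubation is 45 min at room temperature. Kinase-Glo Plus is then added and luminescence imaged. Normalized data are fitted to concentration-effect curves.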
LmPK inh: qHTS Assay for Inhibitors of Leishmania Mexicana Pyruvate Kinase (LmPK); purified LmPK, Kinase-Glo ATP luminescence, 1 h; Potency, µM (top dose mostly 57.5 µM), hits mostly inhibitors; 0.37% of 290,000 active; AID 1721, 2009
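qHTS format; LmPK 0.1 nM; substrates PEP 0.5 mM and ADP 0.1 mM. One-hour room-temperature incubation, then coupled luciferase luminescence; 0.5 nM enzyme wells mark activation.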
RE007 growth inh: qHTS Assay for Inhibitors of the HIV-1 protein Vpr; S. pombe RE007 Vpr strain, BacTiter-Glo ATP luminescence, 24 h; AID 651644, 2012; Potency, µM (titrated, usually from 92.2 µM), usual class: inhibitors; 0.21% of 360,000 active; active = well fitted falling curve with a large enough effect; inconclusive = small, poorly fitted or top-dose-only effect; inactive = no such curve, though single readings can be large or run the other way; also: nearly all actives have a fitted effect of over 50% in size
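Fission yeast strain RE007, carrying one chromosomally integrated HIV-1 vpr copy, was seeded at OD 0.01 in PMG+AL medium with 23 nL pinned compound. After 24 h at 30 °C and 99% humidity, viability was read by BacTiter-Glo luminescence.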
FBPA Giardia inh: qHTS Assay for Inhibitors of Fructose-1,6-bisphosphate Aldolase from Giardia Lamblia; 0.71% of 290,000 active; AID 2451, 2010; purified Giardia FBPA; Potency, µM (top dose mostly 59.6 µM), actives largely listed as inhibitors; A8B2U2; also: nearly all actives have a fitted effect of over 55% in size
Target sequence (A8B2U2 whole entry, looked up): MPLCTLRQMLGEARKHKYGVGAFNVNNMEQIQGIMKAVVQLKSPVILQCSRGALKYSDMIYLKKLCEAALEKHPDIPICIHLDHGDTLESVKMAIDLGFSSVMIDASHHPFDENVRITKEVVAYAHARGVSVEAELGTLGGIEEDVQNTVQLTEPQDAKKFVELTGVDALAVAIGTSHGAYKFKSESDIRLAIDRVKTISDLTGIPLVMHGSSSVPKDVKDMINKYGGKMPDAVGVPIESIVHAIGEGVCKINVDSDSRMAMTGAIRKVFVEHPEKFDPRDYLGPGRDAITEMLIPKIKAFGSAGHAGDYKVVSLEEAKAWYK
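Giardia FBPA (40 nM reagent) was preincubated 10 min at RT with compound (up to 57.5 uM final), then substrate plus GAPDH/TPI/NAD/arsenate coupling system with diaphorase/resazurin was added; resorufin fluorescence (525/598 nm) was read after 20 min.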
Cycloheximide cs: Cycloheximide Counterscreen for Small Molecule Inhibitors of Shiga Toxin. cell reporter, cycloheximide protein synthesis inhibition counterscreen. 12% of 300,000 active. max response, %; in the data active = max response mostly above about 13%, no sharp cut-off; inactive = mostly below about 14%; also: read at 38.3 µM for the half of the compounds with a filed dose
Shiga inhibitor: A qHTS for Small Molecule Inhibitors of Shiga Toxin; inhibition, % at 38.7 µM; Vero cells, Shiga toxin protein synthesis inhibition reporter; 9.2% of 290,000 active; AID 2315, 2010; in the data active = inhibition mostly above about 28%, no sharp cut-off; inactive = mostly below about 43%
A number is an active result; i = inactive; ? = inconclusive; nt = no result given. Unless noted, calls follow the shape of the dose curve; as a rule, active = well fitted curve in the direction sought with a large enough effect; inconclusive = small, poorly fitted or top-dose-only effect, or another doubt; inactive = no such curve, though single readings can be large; an effect the other way counts as inactive or inconclusive.

SMILES	TbPYK inhibitor	LmPK inh	RE007 growth inh	FBPA Giardia inh	Cycloheximide cs	Shiga inhibitor
COc1ccc2nc3cccc(OC)c3nc2c1	i	i	?	1.4µM	44	63
COc1ccc(NC(=O)Nc2ccccc2OCc2cc(=O)n3ccccc3n2)c(OC)c1	i	nt	nt	nt	nt	nt
CN(C)c1ccc(C(=O)NN2C(=O)c3ccccc3C2=O)cc1	i	i	i	i	15.2	i
O=C(O)c1cccc(Cn2c(Cl)c(/C=N/NC(=O)c3ccccc3Cl)sc2=O)c1	i	i	i	i	i	i
Cc1ccc(NC(=O)Nc2ccon2)cc1Cl	i	i	i	i	28.1	50.2
Oc1ccc(Cl)cc1CNc1cnc2ccccc2c1	i	i	i	i	14	i
O=S(=O)(Nc1cccc(-c2cn3cccnc3n2)c1)c1ccc(Cl)cc1	i	i	i	i	i	i
O=C(c1c2c(nc3ccccc13)C(=O)N(C1CCCCC1)C2)N1CCN(c2ccc(F)cc2)CC1	i	nt	nt	nt	nt	nt
O=C(COc1ccccc1Cl)NC(=S)Nc1ccccc1N1CCCC1	i	i	i	i	i	i
Cc1ccccc1C(=O)c1cccn1CC(=O)NCCCN1CC(C)CC(C)C1 (centres undefined)	i	i	i	i	i	i
CCCC12CN3CC(C)(CN(C1)C3c1ccc(OCc3ccccc3)cc1)C2=O (centres undefined)	i	nt	nt	nt	nt	nt
